Measurements taken from PubChem BioAssay (Tox21).
Inconclusive results are not listed. Activity calls are given as the source filed them. Calls come from the whole dose curve; as a rule, active = well fitted cell-killing curve with a large enough effect in the repeat runs; inconclusive = weak or mixed curves, or effect the other way; inactive = flat fitted curve, though single readings scatter.

test: cAMP Responsive Elements (CRE) small molecule agonists, cell-based qHTS assay: qHTS cell viability counter screen (AID 2060914); conditions: CRE-bla HEK293T viability, CellTiter-Glo luminescence, 5 h; series mostly up to 92.4 µM; activity change, negative = cytotoxicity: at the top concentration; note: nearly all actives have a fitted effect of over 50% in size
Outline: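 CRE-bla HEK293T cells in 10% dialyzed FBS medium were exposed to compounds for 3 h at 37C after 18 h plating. CellTiter-Glo was then added in the same wells, and luminescence was read after 30 min at room temperature.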
% is set by controls: 0 for no effect and ±100 for the full control effect; potency is the fitted concentration of half-maximal effect.

SMILES | activity change, negative = cytotoxicity | Potency
CCOC(=O)c1ccccc1S(=O)(=O)NC(=O)Nc1nc(Cl)cc(OC)n1 | -0.591% (inactive) | 
C[C@H]1O[C@H](OC2[C@@H](O)[C@@H](O)C(O)[C@H](O)[C@H]2O)[C@@H](N)C[C@@H]1N=C(N)C(=O)O (stereo not given in full) | 5.36% (inactive) | 
BrCc1ccc(Br)cc1 | -4.3% (inactive) | 
Cc1ccc(N=CN(C)C=Nc2ccc(C)cc2C)c(C)c1 |  | inactive
CCC(CC)Nc1c([N+](=O)[O-])cc(C)c(C)c1[N+](=O)[O-] |  | inactive
C=CC(=O)OCC(CC)(COC(=O)C=C)COC(=O)C=C | 14.5% (inactive) | 
CCOP(OCC)OCC |  | inactive
CC(C)N1C(=O)N(c2ccccc2)CSC1=NC(C)(C)C | -18.1% (inactive) | 
CCOP(=O)(OCC)O/C(=C/Cl)c1ccc(Cl)cc1Cl | -2.17% (inactive) | 
Cc1ccc(N)cc1Cl |  | inactive
O=C1CCCCC1Cl (stereo not given) | -9.74% (inactive) | 
COc1cc(CC(C)N)cc2c1OCO2 (stereo not given) | -0.151% (inactive) | 
CC(C)(C)NCC(O)c1cc(Cl)c(N)c(Cl)c1 (stereo not given) | 7.88% [at 42.5 µM] (inactive) | 
OCCCl | 3.07% (inactive) | 
N#Cc1cc(I)c(O)c(I)c1 | 5.68% (inactive) | 
COc1ccc(CN2CCNCC2)c(OC)c1OC | 1.76% [at 42.5 µM] (inactive) | 
CCN(CC)C(=O)Cl | -1.84% (inactive) | 
CCCCC(CC)CO[N+](=O)[O-] (stereo not given) | -0.139% (inactive) | 
COc1ccc2[nH]cc(CCN(C(C)C)C(C)C)c2c1 | -4.23% (inactive) | 
CCCCCCCCCCCOC(=O)c1ccccc1C(=O)OCCCCCCCCCCC |  | inactive

SMILES | activity change, negative = cytotoxicity | Potency
CCOC(=S)S |  | inactive
O=S1(=O)OCC2C(CO1)C1(Cl)C(Cl)=C(Cl)C2(Cl)C1(Cl)Cl (stereo not given) | -17.9% (inactive) | 
C[C@]12Cc3nonc3C[C@@H]1CC[C@@H]1[C@@H]2CC[C@@]2(C)[C@H]1CC[C@]2(C)O |  | 29.8 µM (active)
N#C/C=C/C#N | 0.748% (inactive) | 
CCCCCCCCCCn1cc[n+](C)c1 |  | inactive
CCOP(=S)(OCC)Oc1nc(Cl)n(C(C)C)n1 | -7.74% (inactive) | 
O=C(O)C(F)(F)C(F)(F)C(F)(F)C(F)(F)C(F)(F)C(F)(F)C(F)(F)C(F)(F)C(F)(F)C(F)(F)F | 3.5% (inactive) | 
O=C(O)C1(c2ccc3c(c2)OC[C@H](Cc2ccc(-c4ccccc4)cc2)[C@H]3O)CCCC1 | -14% (inactive) | 
C[C@]12CC[C@H]3[C@@H](CC=C4C[C@@H](O)CC[C@@]43C)[C@@H]1CC[C@@H]2O | 9.84% [at 42.5 µM] (inactive) | 
C=CC(=C)C | 1.08% (inactive) | 
Nc1ccc([N+](=O)[O-])cc1Cl | 0.829% (inactive) | 
CC[C@H]1C[C@H]2[C@@H]3CCC4=CC(=O)CC[C@@H]4[C@H]3CC[C@]2(C)[C@H]1O | -15.8% [at 42.5 µM] (inactive) | 
CCCCOC(=O)c1ccccc1C(=O)O | -9.27% (inactive) | 
N#Cc1cc([N+](=O)[O-])ccc1N | 10.3% (inactive) | 
CCc1cc(OC)c(C[C@H](C)N)cc1OC | -5.45% (inactive) | 
CN1[C@@H]2CC[C@H]1CC(OC(=O)c1cc(Cl)cc(Cl)c1)C2 (stereo not given in full) | 11.8% [at 42.5 µM] (inactive) | 
CC(C)Oc1cc(-n2nc(C(C)(C)C)oc2=O)c(Cl)cc1Cl | -17.1% (inactive) | 
COc1nn(C(=O)NS(=O)(=O)c2ccccc2OC(F)(F)F)c(=O)n1C | -7.83% (inactive) | 
CCOP(=S)(OCC)Oc1cc(Cl)c(Br)cc1Cl | -13.3% (inactive) | 
Cc1cc(N=Nc2ccccc2C)ccc1N |  | inactive
